The record followed here is PubChem BioAssay (NCI).

Molecules are shown by their SMILES. This is part of a sample that, as a whole, favours compounds with a hit. Of some 83,000 tested, about 20% had one in any assay.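 Assay: single dose, 48 h. Readout: percent growth (0 = no net growth; negative = cell death). Active: <10.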 Values without a mark were called inactive. The source made the active and inactive calls.

What all share (experiment): NCI-60 one-dose screen, 48 h (100 = growth as untreated, 0 = no growth, -100 = all killed)
Holding throughout (details): 10 µM unless noted

The test system of assay [1] is NCI-H23 lung.
The test system of assay [2] is NCI-H226 lung.
Assay [3] relates to NCI-H322M lung.
Assay [4] deals with HOP-62 NSCLC.
Assay [5] concerns NCI-H460 lung.
Assay [6] relates to HOP-92 NSCLC.
Assay [7] has as its system NCI-H522 lung.
Assay [8] deals with A549/ATCC NSCLC.
The test system of assay [9] is 786-0 renal.
Assay [10] deals with COLO 205 colon.

With `COc1ccc2c(c1)C(=O)/C(=C/c1ccccn1)CC2`, the growth in assay [1] was 74.1%; in assay [2], 95.8%; in assay [3] it was 99.3%; in [4], 105%; in assay [5] it was 97.8%; in assay [6], 84.1%. Besides, the growth in [7] was 16.5%; in [8] it was 95.2%; in assay [9], 100%; in assay [10], 87.7%.
Consider `Cn1ccnc1C(=O)/C=C/c1ccc(CC(=O)Nc2ccccc2)cc1`, for which the growth in assay [1] was 18.9%; in [2] it was 47%; in assay [3], 2.66% (active); in [4], 6.23% (active); in assay [5] it was -19% (active); in assay [6], 26.6%. Moreover, the growth in [7] was 12.8%; in [8], 5.36% (active); in assay [9], 18.6%; in assay [10] it was 4.76% (active).
`CC(=O)c1nc2ccccc2n1CC(=O)c1cccc(Cl)c1`: the growth in assay [1] was 36.6%; in assay [2], 105%; in [3] it was 48.2%; in [4], 55.8%; in assay [5], 4.22% (active); in assay [6], 75.6%. In addition, the growth in [7] was -16% (active); in assay [8], 15.2%; in assay [9], 35.8%; in assay [10] it was 117%.
Turning to `CC1C(/C=N/Nc2ccccc2)C(C#N)(C#N)C1(C#N)C#N` (stereo not given), the growth in assay [1] was 78.6%; in [2], 88%; in assay [3], 75.1%; in assay [4], 57.1%; in [5], 87.9%; in [6] it was 90.5%. The growth was 53.9% in assay [7], 85.1% in [8], 92.9% in assay [9] and 105% in assay [10].
With `Cc1ccc(/C=C2\SC(=S)N(CC(=O)NCCCN3CCOCC3)C2=O)cc1`, the growth in [1] was 99.6%; in assay [2], 91%; in assay [3], 104%; in assay [4] it was 103%; in [5], 103%; in assay [6], 91.5%. Besides, the growth is 90.5% in [7], 102% in assay [8], 104% in assay [9] and 111% in [10].
As to `COc1cc(C)c(C2C(C#N)=C(N)Oc3n[nH]c(-c4cccs4)c32)cc1C(C)C` (stereo not given), the growth in [1] was 93.9%; in assay [2], 101%; in assay [3], 108%; in [4], 96.8%; in assay [5], 107%; in assay [6], 99.7%. Also, the growth in assay [7] was 91.2%; in assay [8] it was 86.7%; in assay [9] it was 103%; in [10] it was 118%.
As to `O=C1NC(=S)NC(=O)C1CC(=O)n1c(-c2ccccc2)nc2ccccc21`, the growth is 97.2% in assay [1]; 86.1% in [2]; 94% in [3]; 79.9% in assay [4]; 101% in assay [5]; 108% in assay [6]. Moreover, the growth in assay [7] is 96.9%; in assay [8], 97.7%; in assay [9] it was 104%; in assay [10], 111%.
`COc1ccc(-c2nc3ccc(-c4nc5ccc(N6CCN(c7ccncc7)CC6)cc5[nH]4)cc3[nH]2)cc1OC`: the growth in assay [1] was 36.9%; in assay [2], 46%; in [3] it was 81.2%; in assay [4], 61%; in assay [5] it was 83.5%; in assay [6] it was 57.8%. Moreover, the growth in assay [7] was -58% (active); in [8] it was 80.7%; in [9] it was 76.4%; in [10], 13.3%.
On to `Cc1nc(Nc2ccc(F)c(Cl)c2)sc1C(=O)O`, for which the growth in [1] is 15.7%; in [2], 26.9%; in [3] it was 54.3%; in assay [4] it was 27.3%; in assay [5] it was 18.1%; in assay [6], -23.8% (active). Besides, the growth in assay [7] was -9.27% (active); in assay [8], 12.9%; in assay [9], 19.6%; in assay [10] it was 5.72% (active).
Consider `Nc1ccn(-c2ccc(Br)cc2)c(=O)n1`, for which the growth is 88.8% in assay [1]; 128% in assay [2]; 120% in [3]; 102% in assay [4]; 105% in assay [5]; 74.6% in assay [6]. The growth is 88.5% in assay [7], 107% in assay [8], 102% in assay [9] and 198% in [10].
Regarding `O=C1c2cccc3cccc(c23)C(=O)N1CCCCCN1CCN(CCCCCOc2ccc(-c3nc4ccc(N5CCOCC5)cc4[nH]3)cc2)CC1`, the growth was 98.9% in [1]; 78.9% in assay [2]; 103% in [3]; 97.4% in assay [4]; 27.5% in [5]; 49.2% in assay [6]. The growth in assay [7] was 73.7%; in assay [8], 21.3%; in assay [9] it was 109%; in assay [10], 96.5%.
Regarding `O=[N+]([O-])c1cnc(N2CCN(CC3CC3)CC2)nc1N1CCN(CC2CC2)CC1`, the growth is 95.4% in [1]; 81.3% in assay [2]; 88.8% in assay [3]; 108% in [4]; 102% in assay [5]; 74% in [6]. In addition, the growth was 93.9% in assay [7], 104% in assay [8], 94.8% in [9] and 97.1% in assay [10].
As to `Cc1cc(C)c2nc3nc(C)cc(C)c3c(N)c2c1`, the growth in [1] was 47.6%; in assay [2], 23.2%; in assay [3] it was 40.9%; in assay [4], 33.8%; in assay [5] it was -2.37% (active); in [6], -1.87% (active). Also, the growth is 39% in assay [7], 19.9% in assay [8], 28.4% in assay [9] and 16.2% in assay [10].
Take `CCOC(=O)c1sc(Nc2ccc(Cl)cc2)nc1C`: the growth in [1] was 19.3%; in [2] it was 21.9%; in [3], 53.4%; in assay [4], 28.3%; in [5], 19.3%; in [6], -20.9% (active). The growth is -14.4% (active) in assay [7], 15.2% in [8], 25% in assay [9] and 11% in assay [10].
